Data from the supplement of paper PMC11732987, “Enantioselective OTUD7B fragment discovery through chemoproteomics screening and high-throughput optimisation” (Communications Chemistry, 2025).

Experiments:
Assay in all cases: log2 ratio of Biotin-Ahx-Ub-VS probe labelling (fragment/DMSO); higher = less target engagement (more negative = stronger competition), active = hit call of the paper (q ≤ 0.05, log2 ratio ≤ -1)
Conditions in all cases: compound concentration: 200 uM; treatment time: 3 h
USP19 = target: T1, USP19 (UniProt O94966)
T1 sequence (whole entry): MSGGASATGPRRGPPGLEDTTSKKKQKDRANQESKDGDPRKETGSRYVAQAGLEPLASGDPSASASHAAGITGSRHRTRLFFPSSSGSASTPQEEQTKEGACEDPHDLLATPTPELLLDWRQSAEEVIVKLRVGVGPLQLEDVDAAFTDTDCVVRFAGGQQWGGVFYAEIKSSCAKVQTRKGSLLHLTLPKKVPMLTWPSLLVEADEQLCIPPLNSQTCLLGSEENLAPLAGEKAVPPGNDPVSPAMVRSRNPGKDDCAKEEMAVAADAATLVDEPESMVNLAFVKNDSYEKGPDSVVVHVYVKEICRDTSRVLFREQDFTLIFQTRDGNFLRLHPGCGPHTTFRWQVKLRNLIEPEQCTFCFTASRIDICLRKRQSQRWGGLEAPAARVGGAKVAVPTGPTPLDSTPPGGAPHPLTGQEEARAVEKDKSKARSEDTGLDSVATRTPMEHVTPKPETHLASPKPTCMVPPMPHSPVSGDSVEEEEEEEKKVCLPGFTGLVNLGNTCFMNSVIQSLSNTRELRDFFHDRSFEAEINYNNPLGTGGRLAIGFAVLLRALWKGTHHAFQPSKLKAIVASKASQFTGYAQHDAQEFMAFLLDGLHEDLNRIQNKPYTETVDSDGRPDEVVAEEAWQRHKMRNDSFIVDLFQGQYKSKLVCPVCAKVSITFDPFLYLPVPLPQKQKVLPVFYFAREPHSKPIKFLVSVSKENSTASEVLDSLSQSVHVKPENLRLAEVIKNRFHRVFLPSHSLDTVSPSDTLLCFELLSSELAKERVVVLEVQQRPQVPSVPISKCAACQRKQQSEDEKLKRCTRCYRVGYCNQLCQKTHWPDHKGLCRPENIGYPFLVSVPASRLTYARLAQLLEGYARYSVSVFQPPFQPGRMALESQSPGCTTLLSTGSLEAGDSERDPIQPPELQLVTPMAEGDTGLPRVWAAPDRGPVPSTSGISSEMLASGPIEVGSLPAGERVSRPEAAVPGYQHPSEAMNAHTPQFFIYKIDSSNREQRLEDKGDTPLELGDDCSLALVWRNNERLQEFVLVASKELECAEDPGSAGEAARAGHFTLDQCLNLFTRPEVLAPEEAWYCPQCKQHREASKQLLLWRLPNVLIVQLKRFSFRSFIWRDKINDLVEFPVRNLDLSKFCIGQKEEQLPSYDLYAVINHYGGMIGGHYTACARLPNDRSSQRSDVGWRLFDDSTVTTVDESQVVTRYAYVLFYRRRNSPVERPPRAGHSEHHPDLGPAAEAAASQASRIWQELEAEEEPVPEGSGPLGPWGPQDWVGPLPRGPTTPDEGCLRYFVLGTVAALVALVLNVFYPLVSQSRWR
Summary of the method: (§1)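 Triplicate samples of HEK293T lysate, 495 µg each, received fragment at 200 µM or vehicle for 3 h, followed by Biotin-Ahx-Ub-VS (0.5 µM final) for 1 h. After NeutrAvidin enrichment of labelled DUBs and LysC/trypsin digestion, peptides were run by diaPASEF LC-MS/MS. The values are average log2 fragment/vehicle ratios from global-median-normalised Spectronaut label-free quantities, tested by unpaired t-test on proteins having ≥2 unique peptides.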

USP22 = target: T2, USP22 (UniProt Q9UPT9)
T2 sequence (whole entry): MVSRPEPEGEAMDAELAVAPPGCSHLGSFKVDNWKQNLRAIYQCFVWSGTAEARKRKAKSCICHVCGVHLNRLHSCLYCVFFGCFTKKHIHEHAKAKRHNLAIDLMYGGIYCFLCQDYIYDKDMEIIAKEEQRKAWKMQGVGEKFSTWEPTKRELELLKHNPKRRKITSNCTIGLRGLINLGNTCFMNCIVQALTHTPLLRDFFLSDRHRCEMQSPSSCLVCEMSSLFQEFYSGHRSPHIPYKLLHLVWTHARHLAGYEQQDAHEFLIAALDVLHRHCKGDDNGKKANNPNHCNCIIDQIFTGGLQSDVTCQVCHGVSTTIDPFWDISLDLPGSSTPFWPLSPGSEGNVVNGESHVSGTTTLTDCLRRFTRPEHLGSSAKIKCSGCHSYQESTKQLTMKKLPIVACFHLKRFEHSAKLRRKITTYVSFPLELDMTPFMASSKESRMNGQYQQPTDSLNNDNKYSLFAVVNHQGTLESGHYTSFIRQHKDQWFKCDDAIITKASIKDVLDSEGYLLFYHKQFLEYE
Summary of the method: as §1

USP24 = USP24 (UniProt Q9UPU5)
Chain of USP24 (Q9UPU5 whole entry): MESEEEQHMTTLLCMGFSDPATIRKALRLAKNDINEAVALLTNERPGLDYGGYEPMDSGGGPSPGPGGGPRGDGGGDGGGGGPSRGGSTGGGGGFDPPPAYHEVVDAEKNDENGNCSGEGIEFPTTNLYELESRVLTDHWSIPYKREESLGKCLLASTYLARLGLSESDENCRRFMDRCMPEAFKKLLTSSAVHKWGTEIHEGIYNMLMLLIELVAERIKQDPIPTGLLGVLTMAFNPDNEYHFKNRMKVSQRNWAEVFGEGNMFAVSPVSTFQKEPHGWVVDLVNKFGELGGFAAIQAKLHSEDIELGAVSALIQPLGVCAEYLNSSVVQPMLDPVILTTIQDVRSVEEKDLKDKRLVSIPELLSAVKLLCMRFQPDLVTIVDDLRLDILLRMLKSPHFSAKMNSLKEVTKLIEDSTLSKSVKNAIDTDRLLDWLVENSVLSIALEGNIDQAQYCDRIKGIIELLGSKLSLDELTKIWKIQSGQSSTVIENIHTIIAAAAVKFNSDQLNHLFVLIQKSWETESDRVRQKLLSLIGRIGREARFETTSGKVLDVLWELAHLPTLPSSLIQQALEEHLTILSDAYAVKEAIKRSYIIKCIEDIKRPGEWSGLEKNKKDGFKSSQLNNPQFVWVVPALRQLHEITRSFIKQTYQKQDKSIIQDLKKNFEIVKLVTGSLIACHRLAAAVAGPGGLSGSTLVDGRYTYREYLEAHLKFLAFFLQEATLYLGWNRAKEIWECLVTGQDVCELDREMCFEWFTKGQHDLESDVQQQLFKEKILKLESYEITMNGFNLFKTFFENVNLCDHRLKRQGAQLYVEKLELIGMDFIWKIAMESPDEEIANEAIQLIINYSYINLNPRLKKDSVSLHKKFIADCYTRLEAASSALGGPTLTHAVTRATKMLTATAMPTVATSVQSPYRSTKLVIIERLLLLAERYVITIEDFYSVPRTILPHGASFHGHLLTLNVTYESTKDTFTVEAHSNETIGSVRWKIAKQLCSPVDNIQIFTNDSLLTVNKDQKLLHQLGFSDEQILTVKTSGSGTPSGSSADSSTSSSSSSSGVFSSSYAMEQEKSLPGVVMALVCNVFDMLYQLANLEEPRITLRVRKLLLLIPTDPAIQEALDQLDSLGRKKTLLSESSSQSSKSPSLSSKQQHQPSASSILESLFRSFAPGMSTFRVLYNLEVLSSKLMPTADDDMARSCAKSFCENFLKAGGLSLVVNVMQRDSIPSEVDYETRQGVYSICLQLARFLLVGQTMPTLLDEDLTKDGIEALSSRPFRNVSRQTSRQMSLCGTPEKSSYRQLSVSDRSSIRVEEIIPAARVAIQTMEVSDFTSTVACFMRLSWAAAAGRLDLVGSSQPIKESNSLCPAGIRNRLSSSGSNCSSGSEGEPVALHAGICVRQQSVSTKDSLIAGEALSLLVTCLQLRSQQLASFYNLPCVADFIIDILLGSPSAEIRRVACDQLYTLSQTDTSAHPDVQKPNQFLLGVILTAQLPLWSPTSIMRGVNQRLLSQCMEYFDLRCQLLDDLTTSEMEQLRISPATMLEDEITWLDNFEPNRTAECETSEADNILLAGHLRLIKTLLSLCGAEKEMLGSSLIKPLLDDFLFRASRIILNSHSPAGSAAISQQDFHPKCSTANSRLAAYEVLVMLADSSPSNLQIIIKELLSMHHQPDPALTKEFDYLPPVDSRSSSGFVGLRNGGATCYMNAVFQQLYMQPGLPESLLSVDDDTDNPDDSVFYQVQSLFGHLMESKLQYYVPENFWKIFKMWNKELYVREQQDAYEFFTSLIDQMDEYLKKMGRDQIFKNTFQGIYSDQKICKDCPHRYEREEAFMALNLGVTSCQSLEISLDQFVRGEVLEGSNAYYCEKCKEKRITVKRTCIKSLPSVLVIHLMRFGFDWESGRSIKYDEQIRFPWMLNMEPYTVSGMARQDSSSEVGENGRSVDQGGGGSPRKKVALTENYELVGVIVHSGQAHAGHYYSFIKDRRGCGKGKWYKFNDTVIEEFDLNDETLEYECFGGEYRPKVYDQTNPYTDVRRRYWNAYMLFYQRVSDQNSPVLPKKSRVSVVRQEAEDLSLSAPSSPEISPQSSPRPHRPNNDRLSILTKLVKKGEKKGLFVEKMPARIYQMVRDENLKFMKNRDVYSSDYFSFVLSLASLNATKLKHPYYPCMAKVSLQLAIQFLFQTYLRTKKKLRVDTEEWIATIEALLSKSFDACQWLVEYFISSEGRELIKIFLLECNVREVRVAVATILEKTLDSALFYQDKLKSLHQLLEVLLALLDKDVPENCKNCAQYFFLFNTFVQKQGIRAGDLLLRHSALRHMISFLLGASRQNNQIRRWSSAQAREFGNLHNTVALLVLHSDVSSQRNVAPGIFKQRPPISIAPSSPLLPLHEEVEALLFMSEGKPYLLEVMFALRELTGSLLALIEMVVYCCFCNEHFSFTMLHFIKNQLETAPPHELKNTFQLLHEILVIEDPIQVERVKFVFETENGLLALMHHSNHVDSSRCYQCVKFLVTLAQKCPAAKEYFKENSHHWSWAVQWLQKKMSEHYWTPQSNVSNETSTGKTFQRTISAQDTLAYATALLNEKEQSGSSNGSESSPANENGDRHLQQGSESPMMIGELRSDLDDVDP
Summary of the method: as §1

USP25 = target: T3, USP25 (UniProt Q9UHP3)
T3 sequence (whole entry): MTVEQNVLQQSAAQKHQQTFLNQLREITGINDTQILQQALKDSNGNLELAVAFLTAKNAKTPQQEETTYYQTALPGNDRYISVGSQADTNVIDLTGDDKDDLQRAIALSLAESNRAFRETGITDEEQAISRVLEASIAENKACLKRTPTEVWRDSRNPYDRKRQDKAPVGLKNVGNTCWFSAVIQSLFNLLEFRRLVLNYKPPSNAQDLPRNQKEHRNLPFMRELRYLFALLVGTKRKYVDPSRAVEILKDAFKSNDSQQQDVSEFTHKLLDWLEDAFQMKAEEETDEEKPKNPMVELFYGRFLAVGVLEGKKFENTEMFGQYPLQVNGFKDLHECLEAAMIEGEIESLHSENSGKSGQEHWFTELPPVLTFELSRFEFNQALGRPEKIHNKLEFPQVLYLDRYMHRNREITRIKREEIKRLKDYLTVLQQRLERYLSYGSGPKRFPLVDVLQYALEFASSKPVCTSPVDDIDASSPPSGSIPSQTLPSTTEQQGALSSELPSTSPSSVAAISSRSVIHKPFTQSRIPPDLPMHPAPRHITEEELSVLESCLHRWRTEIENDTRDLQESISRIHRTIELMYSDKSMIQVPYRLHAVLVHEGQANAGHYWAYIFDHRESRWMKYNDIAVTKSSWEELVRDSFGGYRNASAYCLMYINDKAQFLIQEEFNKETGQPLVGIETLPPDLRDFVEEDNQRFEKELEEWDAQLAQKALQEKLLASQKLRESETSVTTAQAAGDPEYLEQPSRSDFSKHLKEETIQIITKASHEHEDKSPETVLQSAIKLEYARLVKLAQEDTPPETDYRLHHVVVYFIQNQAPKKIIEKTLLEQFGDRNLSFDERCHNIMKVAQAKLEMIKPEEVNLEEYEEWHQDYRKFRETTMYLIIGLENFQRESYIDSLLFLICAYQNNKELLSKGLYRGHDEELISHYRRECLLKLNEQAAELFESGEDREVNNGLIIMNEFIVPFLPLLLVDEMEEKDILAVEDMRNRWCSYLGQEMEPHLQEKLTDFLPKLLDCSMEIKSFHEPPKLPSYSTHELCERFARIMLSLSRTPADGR
Summary of the method: as §1

USP28 = target: T4, USP28 (UniProt Q96RU2)
T4 sequence (whole entry): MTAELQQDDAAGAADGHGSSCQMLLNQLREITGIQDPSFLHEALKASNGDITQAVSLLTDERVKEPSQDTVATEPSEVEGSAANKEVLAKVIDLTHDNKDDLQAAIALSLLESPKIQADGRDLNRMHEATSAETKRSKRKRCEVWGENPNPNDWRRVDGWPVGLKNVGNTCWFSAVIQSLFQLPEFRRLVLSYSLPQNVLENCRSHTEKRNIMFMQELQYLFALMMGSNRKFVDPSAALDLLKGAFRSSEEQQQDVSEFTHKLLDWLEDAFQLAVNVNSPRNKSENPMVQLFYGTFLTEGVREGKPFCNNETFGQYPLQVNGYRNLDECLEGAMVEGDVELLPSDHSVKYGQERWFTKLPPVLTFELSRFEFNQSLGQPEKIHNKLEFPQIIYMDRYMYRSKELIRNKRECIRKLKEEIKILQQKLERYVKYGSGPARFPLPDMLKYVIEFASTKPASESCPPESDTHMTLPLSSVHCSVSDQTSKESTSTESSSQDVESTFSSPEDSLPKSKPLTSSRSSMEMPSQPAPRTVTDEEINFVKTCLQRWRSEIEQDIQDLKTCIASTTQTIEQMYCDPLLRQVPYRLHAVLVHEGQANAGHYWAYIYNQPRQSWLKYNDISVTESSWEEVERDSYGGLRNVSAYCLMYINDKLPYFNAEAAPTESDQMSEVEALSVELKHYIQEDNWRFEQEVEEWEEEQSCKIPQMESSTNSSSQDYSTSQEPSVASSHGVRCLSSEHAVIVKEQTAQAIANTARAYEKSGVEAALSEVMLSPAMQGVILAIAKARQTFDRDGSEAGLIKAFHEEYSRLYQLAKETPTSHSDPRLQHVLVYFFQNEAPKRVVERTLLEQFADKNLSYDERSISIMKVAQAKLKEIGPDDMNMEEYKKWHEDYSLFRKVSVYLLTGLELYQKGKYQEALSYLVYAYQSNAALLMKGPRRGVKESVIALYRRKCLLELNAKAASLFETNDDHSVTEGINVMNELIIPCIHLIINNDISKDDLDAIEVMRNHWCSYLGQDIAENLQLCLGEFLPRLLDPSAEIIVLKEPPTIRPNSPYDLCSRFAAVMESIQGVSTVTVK
Summary of the method: as §1

Measured: log2 ratio of Biotin-Ahx-Ub-VS probe labelling

O=C(CCl)N1CCC(c2noc3cc(F)ccc23)CC1
inactive: USP19 -0.49 | USP22 -0.492 | USP24 -0.986 | USP25 -0.302 | USP28 -0.607
